PubChem BioAssay (NCATS)
Inconclusive results are not listed. A number with no mark means an inactive call. Active and inactive are the calls of the source. The call rests on the fitted dose curve; in most records, active means well fitted cell-killing curve with a large enough effect; inconclusive means small, poorly fitted or top-dose-only effect, or effect the other way; inactive means flat fitted curve, though single readings scatter.

What follows are molecules tested on CASKI (assay: Primary qHTS to identify gynecologic anti-cancer compounds using libraries of approved drugs and bioactive compounds (AID 1345084; further: nearly all actives have a fitted effect of over 55% in size)). Conditions: Gynecologic cancer cell panel viability, ATPlite luminescence, 48 h; series mostly up to 57.5 µM; activity change, negative = cytotoxicity: at the top concentration.
Procedure, shortened: (§1)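 Five-concentration response, 48 h; readout is ATP-driven luciferase luminescence.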
On the % scale 0 is the no-effect control and ±100 the full control effect; potency means the concentration at half of the fitted maximal effect.

`CCOc1cc(C(C)(C)C)ccc1C1=N[C@@](C)(c2ccc(Cl)cc2)[C@@](C)(c2ccc(Cl)cc2)N1C(=O)N1CCN(CC(=O)N2CCOCC2)CC1` was tested, and the “activity change, negative = cytotoxicity” value was 2.57% [at 38.5 µM].

In order of rising “activity change, negative = cytotoxicity” value:
1. O=C(NCCCNc1nc(Nc2cccc(CN3CCOCC3)c2)ncc1C1CC1)C1CCC1  -27.3%
2. C=C1C(=O)O[C@@H]2/C=C(\C)CC/C=C(\C)CC[C@@H]12  -20.5%
3. COc1ccc2nc3n[nH]c(C)c3c(NCCOCCO)c2c1  -10.9%
4. COc1ccc2[nH]c(=O)c3c(c2c1)OC(C)(C)C=C3  -7.1%
5. O=C(N[C@@H]1CCCc2c1cnn2-c1ccc(F)cc1F)c1ccccn1  -4.91%
6. CC1=C(c2ccc(NC(=O)c3c(F)cccc3F)cc2)CN(c2nccs2)CC1  -4.02%
7. NC(=O)N1CCC(CC(=O)N2CCC(C3c4ncc(Br)cc4CCc4cc(Cl)cc(Br)c43)CC2)CC1 (centres undefined)  -3.49%
8. Fc1ccc(N2CCCCC2)c(NC(=S)c2ccncc2)c1  -3.02%
9. Nc1nccc(-c2c(-c3ccc(F)cc3)ncn2C2CCCCC2)n1  -2.33%
10. CC(C)OC(=O)N1CCC(Oc2ncnc3c2cnn3-c2ccc(S(C)(=O)=O)cc2F)CC1  -1.87%
11. CCCc1cc2c(N3CCN(C4=NCC(C)(C)S4)CC3)ncnc2s1  -1.33%
12. CCC(C(C)O)n1ncn(-c2ccc(N3CCN(c4ccc(OCC5COC(Cn6cncn6)(c6ccc(F)cc6F)C5)cc4)CC3)cc2)c1=O (centres undefined)  -1.24%
13. CCN(CC)CCCCCCNc1cc(OC)cc2c(C)ccnc12  -1.19%
14. O=C(NO)c1ccc(CC(=O)N(CCO)c2ccccc2)cc1  -0.519%
15. Cc1c(C2=CCN(C(=O)N(C)C(C)C)CC2)nnn1-c1cccnc1F  -0.491%
16. CCn1c(=O)c(-c2ccc(Cl)cc2Cl)cc2cnc(Nc3ccc(N4CCNCC4)c(F)c3)nc21  -0.262%
17. CC(=O)C1(C)CCC2C3C=C(C)C4=CC(=O)CCC4(C)C3CCC21C (centres undefined)  0.0463%
18. C=C1C(=O)O[C@@H]2[C@H]1CC[C@H](C)[C@]1(CCC(=O)O1)C2(C)O (some centres undefined)  0.113%
19. CCCc1ccc(OCC(=O)N(Cc2nc(-c3cccnc3)no2)C(C)C)cc1  0.575%
20. O=c1cc(NCCCN[C@@H]2CCOc3c(Br)cc(Br)cc32)[nH]c2ccsc12  0.819%
21. CS(=O)(=O)Nc1ccc2oc3c(OC(F)F)ccc(C(=O)Nc4c(Cl)cncc4Cl)c3c2c1  1.87%
22. Clc1ncoc1-c1c[nH]c2ccccc12  2.02%
23. O=C(NCCO)c1cccc(-c2cc(Nc3ccc(OC(F)(F)F)cc3)ncn2)c1  11%
24. CC(C)c1cccc(C(C)C)c1NC(=O)Nc1ccc(Sc2ccc([N+](=O)[O-])cc2)cc1  14.5%

In order of rising “activity change, negative = cytotoxicity” value:
1. CCCCNc1ncc(-c2ccc(CN3CCOCC3)cn2)c(NC2CCC(O)CC2)n1 (centres undefined)  -4.27% [at 25.3 µM]
2. CC(=O)OC1C(OC(=O)c2ccccc2)C2C(=C(C)CCC2(C)C)C23CCC(C)(C2)C(=O)CC13 (centres undefined)  -2.6% [at 25.3 µM]
3. CN1CCN(S(=O)(=O)c2ccc(-c3cnc(N)c(C(=O)Nc4cccnc4)n3)cc2)CC1  11.7% [at 25.3 µM]

For `CC(C)C[C@@H]1NC(=O)[C@@H](Cc2ccccc2)NC(=O)C(CCCCCC(=O)C2CO2)NC(=O)[C@@H]2CCCCN2C1=O` (some centres undefined), the Potency was 0.708 µM (active).

Each molecule was assayed on Es-2 in the same assay as above. Conditions: Gynecologic cancer cell panel viability, ATPlite luminescence, 48 h; series mostly up to 57.5 µM; activity change, negative = cytotoxicity: at the top concentration.
Procedure, shortened: as §1

In order of falling “activity change, negative = cytotoxicity” value:
1. COc1ccc2nc3n[nH]c(C)c3c(NCCOCCO)c2c1  19%
2. CS(=O)(=O)Nc1ccc2oc3c(OC(F)F)ccc(C(=O)Nc4c(Cl)cncc4Cl)c3c2c1  13.4%
3. Cc1c(C2=CCN(C(=O)N(C)C(C)C)CC2)nnn1-c1cccnc1F  12.1%
4. Fc1ccc(N2CCCCC2)c(NC(=S)c2ccncc2)c1  6.49%
5. O=C(NCCO)c1cccc(-c2cc(Nc3ccc(OC(F)(F)F)cc3)ncn2)c1  6.34%
6. CC(=O)C1(C)CCC2C3C=C(C)C4=CC(=O)CCC4(C)C3CCC21C (centres undefined)  2.77%
7. COc1ccc(N2CCN(C(=O)c3cc4c(s3)-c3ccccc3S(=O)(=O)C4)CC2)cc1  2.16%
8. O=C(N[C@@H]1CCCc2c1cnn2-c1ccc(F)cc1F)c1ccccn1  -0.504%
9. CC(C)OC(=O)N1CCC(Oc2ncnc3c2cnn3-c2ccc(S(C)(=O)=O)cc2F)CC1  -1.02%
10. CCN(CC)CCCCCCNc1cc(OC)cc2c(C)ccnc12  -1.03%
11. CC(C)c1cccc(C(C)C)c1NC(=O)Nc1ccc(Sc2ccc([N+](=O)[O-])cc2)cc1  -1.07%
12. O=c1cc(NCCCN[C@@H]2CCOc3c(Br)cc(Br)cc32)[nH]c2ccsc12  -1.82%
13. Clc1ncoc1-c1c[nH]c2ccccc12  -2.09%
14. CCCc1ccc(OCC(=O)N(Cc2nc(-c3cccnc3)no2)C(C)C)cc1  -2.25%
15. O=C(Nc1ccn(Cc2ccc(O)cc2C(F)(F)F)n1)c1c(F)cccc1F  -2.75%
16. Cc1cc(C(=O)Nc2cc(Nc3ccc4c(/C=C/c5ccccn5)n[nH]c4c3)ccc2F)n(C)n1  -3.23%
17. C[C@@H]1CCCN1CCc1cc2cc(-c3ccc(C#N)cc3)ccc2o1  -3.27%
18. COc1nc2ccc(Br)cc2cc1[C@@H](c1ccccc1)[C@@](O)(CCN(C)C)c1cccc2ccccc12  -4.67%
19. CCC(C(C)O)n1ncn(-c2ccc(N3CCN(c4ccc(OCC5COC(Cn6cncn6)(c6ccc(F)cc6F)C5)cc4)CC3)cc2)c1=O (centres undefined)  -5.59%
20. CC(O)C(C)n1ncn(-c2ccc(N3CCN(c4ccc(OCC5COC(Cn6cncn6)(c6ccc(Cl)cc6Cl)O5)cc4)CC3)cc2)c1=O (centres undefined)  -6.21%
21. CCCc1cc2c(N3CCN(C4=NCC(C)(C)S4)CC3)ncnc2s1  -7.02%
22. O=C(NCCCNc1nc(Nc2cccc(CN3CCOCC3)c2)ncc1C1CC1)C1CCC1  -7.13%
23. CC1=C(c2ccc(NC(=O)c3c(F)cccc3F)cc2)CN(c2nccs2)CC1  -7.35%
24. CN(C)C(=O)Nc1cccc(-c2ccc(N(C)C)cc2)c1  -8.36%
25. O=C(NO)c1ccc(CC(=O)N(CCO)c2ccccc2)cc1  -9.25%
26. COc1ccc2[nH]c(=O)c3c(c2c1)OC(C)(C)C=C3  -11%
27. C=C1CC[C@@H](O)[C@]2(C)C[C@H]3OC(=O)C(=C)[C@H]3CC12 (some centres undefined)  -11.3%
28. C=C1C(=O)O[C@@H]2[C@H]1CC[C@H](C)[C@]1(CCC(=O)O1)C2(C)O (some centres undefined)  -12.1%
29. Cn1ncc(Cl)c1-c1cc(C(=O)N[C@H](CN)Cc2ccc(F)c(F)c2)oc1Cl  -13.9%
30. C=C1C(=O)O[C@@H]2/C=C(\C)CC/C=C(\C)CC[C@@H]12  -20%
31. CCn1c(=O)c(-c2ccc(Cl)cc2Cl)cc2cnc(Nc3ccc(N4CCNCC4)c(F)c3)nc21  -23.8%
32. C=C1/C(=C/C=C2\CCC[C@]3(C)[C@@H]([C@@H](C)OCCC(O)(CC)CC)CC[C@@H]23)C[C@@H](O)C[C@@H]1O  -26.4%
33. Nc1nccc(-c2c(-c3ccc(F)cc3)ncn2C2CCCCC2)n1  -27.5%
34. NC(=O)N1CCC(CC(=O)N2CCC(C3c4ncc(Br)cc4CCc4cc(Cl)cc(Br)c43)CC2)CC1 (centres undefined)  -29.4%

`C[C@@H]1O[C@@H](O[C@H]2[C@@H](OC(=O)[C@]34CCC(C)(C)CC3C3=CCC5[C@@]6(C)C[C@H](O)[C@H](O[C@@H]7O[C@H](CO)[C@@H](O)[C@H](O)[C@H]7O[C@@H]7OC[C@@H](O)[C@H](O)[C@H]7O)[C@@](C)(C(=O)O)C6CC[C@@]5(C)[C@]3(C)CC4)OC[C@H](O)[C@@H]2O)[C@H](O)[C@H](O)[C@H]1O[C@@H]1OC[C@@H](O)[C@H](O)[C@H]1O` (some centres undefined) showed an activity change, negative = cytotoxicity of 4.6% [at 6.55 µM].

With `CCOc1cc(C(C)(C)C)ccc1C1=N[C@@](C)(c2ccc(Cl)cc2)[C@@](C)(c2ccc(Cl)cc2)N1C(=O)N1CCN(CC(=O)N2CCOCC2)CC1` the “activity change, negative = cytotoxicity” value was 12.9% [at 38.5 µM].

In order of falling “activity change, negative = cytotoxicity” value:
1. CCCCNc1ncc(-c2ccc(CN3CCOCC3)cn2)c(NC2CCC(O)CC2)n1 (centres undefined)  1.06% [at 25.3 µM]
2. CN1CCN(S(=O)(=O)c2ccc(-c3cnc(N)c(C(=O)Nc4cccnc4)n3)cc2)CC1  -8.4% [at 25.3 µM]
3. CC(=O)OC1C(OC(=O)c2ccccc2)C2C(=C(C)CCC2(C)C)C23CCC(C)(C2)C(=O)CC13 (centres undefined)  -13.8% [at 25.3 µM]

With `CC(C)C[C@@H]1NC(=O)[C@@H](Cc2ccccc2)NC(=O)C(CCCCCC(=O)C2CO2)NC(=O)[C@@H]2CCCCN2C1=O` (some centres undefined) the Potency was 2.24 µM (active).
